Results on 40 molecules are retold here after PubChem BioAssay (NCI).

Compounds without any hit were thinned out: in the full panel of roughly 83,000, 20% have a hit.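 Percent growth is the endpoint: 0 to 100 indicates growth inhibition (40 means 60% inhibition), 0 means no net growth, and negative values indicate cell death.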 Active and inactive are the calls of the source.

In the assay the test system is CCRF-CEM leukemia. The assay can be described thus: NCI-60 one-dose screen, 48 h (100 = growth as untreated, 0 = no growth, -100 = all killed). To be noted: 10 µM unless noted. As to the method: Growth inhibition of the CCRF-CEM human tumor cell line is measured as a screen for anti-cancer activity. Cells are grown in 96 well plates and exposed to the test compound for 48 hours. Compounds are tested at a single concentration, which is 10^-5 M for most compounds. The reported endpoint is percent growth (GI% or GIPRCNT), where numbers from 0 - 100% represent growth inhibition, and numbers from -100% - 0 represent cell death. For example, a value of 40 represents 60% growth inhibition. A value of 0 means no net growth occurred over the course of the experiment. A value of -40 indicates 40% of cells at the beginning of the experiment died by the end of the experiment. A value of -100 means all cells are dead at the end of the experiment.
NCI-60 Human Tumor Cell Lines Screen was performed using the standard one-dose NCI protocol, which is described in more detail at https://dtp.cancer.gov/discovery_development/nci-60/default.htm.
Compounds with GIPRCNT values below 10 were considered active. Activity score was based on GIPRCNT using the following formula: […]
Score is 0 for GIPRCNT values of 100 or above, 50 for GIPRCNT values of 0, and 100 for GIPRCNT values of -100.
On to `CC1(C)CC[C@]2(C(=O)O)CC[C@]3(C)C(=CCC4[C@@]5(C)C[C@@H](O)[C@@H]6OC(c7ccc(F)cc7)OC[C@@]6(C)C5CC[C@]43C)C2C1` (stereo not given in full), for which the growth was 14.6% (inactive). Next, `CN1CCc2c(sc3ncnc(N/N=C/c4ccc(Cl)cc4Cl)c23)C1`: -8.48% (active); `Cn1cc(NC(=O)c2cc(NC(=O)c3ccc(/C=C/c4ccccc4)cc3)cn2C)cc1C(=O)NCCCN1CCOCC1`: -8.72% (active). Regarding `O=C(N1c2ccccc2Sc2ccccc21)n1ccc2cccnc21`, the growth was 63.2% (inactive).

Take `C=C1CCC2C3(C)COC(c4cccs4)OC3CCC2(C)C1CC(Sc1ccccc1)C1=CCOC1=O` (stereo not given): the growth was 1.2% (active). Regarding `C=C1CCC2C3(C)COC(c4cccc(F)c4)OC3CCC2(C)C1C/C=C1/C(=O)OCC1O` (stereo not given), the growth was 16% (inactive).

As to `CCOC(=O)C1=C(N)N(c2ccccc2)C2=C(C(=O)CC(C)(C)C2)C1c1cccc(Cl)c1Cl` (stereo not given), the growth is 54.8% (inactive).

`CCCCSc1nc(Nc2ccc(S(N)(=O)=O)cc2)c(C#N)c(-c2ccc(Cl)cc2)n1`: the growth was 95% (inactive). Consider `CC1=C(C(=O)OCc2ccccc2)C(c2ccc(-n3cncn3)cc2)n2c(nc3ccccc32)N1` (stereo not given), for which the growth is 16.1% (inactive). Turning to `COc1ccc(NC(=O)Cn2c(/C=C/c3cccc([N+](=O)[O-])c3)nc3ccccc3c2=O)cc1`, the growth is 92.3% (inactive).

On to `Brc1ccc(-c2n(Cc3ccc4ccccc4c3)c(-c3ccccc3)c(-c3ccccc3)[n+]2Cc2ccc3ccccc3c2)cc1`, for which the growth was -10.5% (active). In the case of `Cc1ccc(C2CC(c3ccc(S(=O)(=O)NCCNc4nc(Nc5ccc(F)cc5)nc(N(C)C)n4)cc3)=Nc3c(N)nc(N)nc3N2)cc1` (stereo not given), the growth is 18.4% (inactive). Regarding `CCN(CC)c1ccnc(CNCCSC(c2ccccc2)(c2ccccc2)c2ccc(OC)cc2)c1`, the growth was -3.59% (active).

For `COc1ccc(/C=C/c2n(Cc3ccc4ccccc4c3)c3ccccc3[n+]2Cc2ccc3ccccc3c2)cc1`, the growth was -24.2% (active). For `Cc1ccc([C@H]2C(C(=O)c3ccc(Cl)cc3)C3(N[C@@H]2c2ccccc2)C(=O)Nc2ccc(Br)cc23)cc1` (stereo not given in full), the growth was 68.7% (inactive).

Take `Nc1nnc(-c2c[nH]c3ncc(Br)cc23)c(-c2c[nH]c3ccc(F)cc23)n1`: the growth is 42.7% (inactive).

For `CC(C)(C)OC(=O)/C=C/c1cccc2c1C(=O)NC(C)(c1cc3cc(Cl)ccc3oc1=O)N2` (stereo not given), the growth was 24.2% (inactive). With `COc1cc2c3c(n(CCCN4CCC[C@@H]4CO)c(=O)c2cc1OC)-c1cc2c(cc1C3=O)OCO2` the figure was 6.04% (active). With `CCOc1ccc(C(=O)NC(=S)Nc2ccc(S(N)(=O)=O)cc2)cc1` the figure was 101% [100 µM] (inactive). Consider `COc1cccc(/C=C/c2nc3ccccc3c(=O)n2CC(=O)Nc2ccc(Cl)cc2)c1`, for which the growth is 86.1% (inactive). Next, `N#Cc1ccc(/C=N/NC(=O)c2[nH]c3ccc(Br)cc3c2-c2ccccc2)o1`: -3.51% (active); `NC(=S)Nc1cccc(NC(N)=S)c1`: 96.4% (inactive).

Consider `O=c1[nH]c2ccccc2cc1CSc1nccc(-c2ccc3ccccc3c2)n1`, for which the growth was 33.1% (inactive).

Turning to `COc1ccc2c(c1)C(=N/N=C(\C)c1ccc(OC)c(S(N)(=O)=O)c1)C(=O)N2`, the growth is 74% (inactive).

For `Cc1ccc(NCC(=O)Cn2cc(COc3ccc(C=Nc4cnc5ccccc5c4)cc3)nn2)cc1`, the growth was 102% (inactive). For `COc1ccc(-c2ccc(SCC(=O)NCCc3ccc(S(N)(=O)=O)cc3)nn2)cc1`, the growth is 66% (inactive). With `COc1ccc(-c2c(Nn3cnnn3)no[n+]2[O-])cc1` the figure was 40.6% (inactive); with `CC1(C)CC[C@]2(C(=O)O)CC[C@]3(C)C(=CCC4[C@@]5(C)C[C@@H](O)[C@@H]6OC(c7ccco7)OC[C@@]6(C)C5CC[C@]43C)C2C1` (stereo not given in full), 21.7% (inactive); with `N/C(=N\c1nc2ccccc2s1)NC(=O)Nc1ccc(Cl)cc1Cl`, 5.6% (active).

With `COc1ccc(/C=C/c2nc3ccccc3c(=O)n2CC(=O)Nc2ccc(Cl)cc2)cc1`, the growth was 108% (inactive). With `Cc1ncsc1-c1ccc(CNC(=O)[C@@H]2C[C@@H](O)CN2C(=O)[C@@H](NC(=O)C2(F)CC2)C(C)(C)C)c(OCCOCCOCCOCCOc2nc(Nc3cc(S(C)(=O)=O)ccc3N[C@@H](c3cccc4c3OC(F)(F)O4)c3ncccc3Cl)nc(N3CCNCC3)n2)c1` the figure was -9.39% (active). As for `CC(=O)NNc1ccc2nnc(-c3ccccc3)n2n1`, the growth is 108% (inactive). In the case of `COc1ccc(C(=O)/C=C/c2ccccc2Cl)cc1S(N)(=O)=O`, the growth was 111% (inactive). Next, `CC1(c2cc3cc(Br)ccc3oc2=O)NC(=O)c2c(/C=C/C(=O)OC3CC4CCC3(C)C4(C)C)cccc2N1` (stereo not given): 82.2% (inactive); `Cc1sc(C(NC(=O)OCCn2c([N+](=O)[O-])cnc2C)C(F)(F)Cl)nc1-c1ccc(OC(F)(F)F)cc1` (stereo not given): -17.4% (active).

Turning to `COc1ccc(NC(=O)[C@H](C)N)cc1C(=O)Nc1cccc(C2CC(=O)c3c(cc(OC)c(OC)c3OC)O2)c1` (stereo not given in full), the growth was 57.4% (inactive). With `CC1=C(C#N)C2=NNCC(c3ccccc3)=NN2C(c2ccccc2)=C1` the figure was 110% (inactive); with `O=C(CSc1nc2ccccc2c(=O)[nH]1)NCCN1CCCCC1`, 98.5% (inactive). Next, `COc1ccc(C2CC(c3ccc(S(=O)(=O)NCCNc4nc(Nc5ccc(F)cc5)nc(N(C)C)n4)cc3)=Nc3c(N)nc(N)nc3N2)cc1` (stereo not given): 36.2% (inactive); `CCCCSc1nc(Nc2ccc(C(C)=O)cc2)c(C#N)c(-c2ccc(OC)cc2)n1`: 100% (inactive).
